The experiment has as its system VDR:RXRa (NR concentration 270 nM, RXRa partner concentration 90 nM). Kind of experiment: PBM binding z-score (relative to random genomic background probes); higher = stronger binding; sequences stand for … in GC…GCGATTGACAGCGTAGAATGAAGG
The protocol: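 Protein-binding microarray (Agilent 4x180K custom design, double-stranded 60-nt probes: 5' GC cap, 34-nt variable region, 24-nt constant primer region; full probe sequence given). Purified or IVT nuclear receptor:RXRα heterodimers (3:1 NR:RXRα, mostly 270:90 nM) or homodimers were incubated for 1 h in PBS with 2% milk and no ligand, then detected with Alexa488 antibodies. Fluorescence from o1-orientation probes (~5 replicates averaged) was converted to z-scores against 500 random hg19 background probes. Variable regions are seed direct-repeat (DR0–DR5) sites, all their single-nucleotide variants and half-site ablations.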
As for ACTTACGGGTCAACGAGGTTATGGCACGCGTATA, the PBM binding z-score was 7.66.

In turn, TAGCCTAGGTCAGATCGGGCCAGTATGCGCTATA registered a PBM binding z-score of 0.446. The result for TCTATTAATTGATTAGGGCAACCGAAACAGCGGA reads 0.405. As for CCTAGCAGGGCAGGGTCACTCAAGCATTTCGCTT, the figure is 2.88. The result for ATCTCTAGGTAAGCCTCAGTTCAGTGAAGAACGC reads 0.546; that for CGAACTATGTCATTGACAGGACAGTGAATAGTAA, 0.154; that for ACAGACAGGTGTGTGAAGGTAACTCAGCTGGACG, -0.572.

In turn, ATATGTAGGTTAGCTTGGGTCATTCAGACTAGGC had a PBM binding z-score of 2.64. As for CGAACTAGGTCAAGGACAGTGGATCTCCGCACGC, the figure is 1.22. As for CCTTACGGATCACGAGGTTATAGCACGACGAGCG, the figure is 1.05. The result for ATCTCTACGTAAAGATAGTTCAGTGAATGCAAAT reads 0.567; that for TGAGTGAGGTTAAAGATCAGGGAACGTGGCGTCG, 1.66. As to GCTCGGACGACAAGGTCAGAGCTTTGTCCGTAGA, the PBM binding z-score was 1.4. As for CCGGACAGGTGAAAGGTAACTCAGTCTGGTACGC, the figure is 0.694; as for CTGACTGGGGCAAAGGTTACCATACTCAGTACGA, 2.07.

Regarding TCTCGGAGGACACGAAAGGTCATAGCTCGACATC, the PBM binding z-score stood at 4.71. Sequence AGATGTAGGTTACATCCGGGTCATTCAGGCTATG showed a PBM binding z-score of 4. The sequence GCCAGCAGGCCATTTGGGTCACTCAATGACGGGC registered a PBM binding z-score of 0.978.

In turn, ATCGAAAGGTCGAGGTGAGTATGGAGAAAGGGAA gave a PBM binding z-score of 2.59. On to TCTTGTAGATCAACAGGAGGTTAACAAAGATCGA, for which the PBM binding z-score was found to be 0.812. Turning to TCTGCTAGGTCAGTTGTTCAGCTAACGAGCTGCC, the PBM binding z-score was -0.272. As for CAAACTAGGTCAAGGTCAATGTCGGTTTGTGCCA, the figure is 4.81.

For GCTGCTAGGTCAGGTGGGTCAGCTAACGGGTACG, the PBM binding z-score worked out at 2.75.

In the case of TAGGCTAGGTCATGGGCCAGTATACCACGCGAAC, the PBM binding z-score amounted to 1.98. The result for GCTAGTTGGTCAGAAAAAGGTCACACACCGGTCG reads 3.77.

Sequence ATATGTAAGTTATCGGGTCATTCAGTTTGCGCAT yielded a PBM binding z-score of 4.93. For the sequence ACAGACAGGTGAGTGAAGGTAACTCATCTGGACG, the PBM binding z-score is -0.347. The result for TCTAGTTGGTCAGGGAGGTCACACACGACGGGTA reads 5.4. The result for CGAACTAGGTGAAGGACAGTGAATCTCCGCACGC reads -0.403; that for AGCTCTAGGTAAAGATAGTTCAGTGAATGCAAAT, 0.921; that for GCTTGAAGATCAAGGTTAAGAAAGACTAAGCTAA, 0.0982. In the case of AGATCGAGGGCAATGAGTTGATAGCACGGGTGGC, the PBM binding z-score came out at 5.15. CCTGGTTGGTCAGGAGGTCACACACCGGATATGA: the PBM binding z-score was found to be 3.73.

Sequence CCTTCTGGGCCACGAAAGGTCATTGATTCAGTGA gave a PBM binding z-score of 4.28.

The sequence CATACAGGGTCAGCTAGTCCAGAGTAGGGACGGC showed a PBM binding z-score of 4.36. The result for CCTTACGGGTCACTAGGTTATAGCACGACGAGCG reads 3.38. As for GCGACTGGGGCATCAGCAGGTTACCATGACTTAA, the figure is -0.443; as for GGAACGAGGGCATTCCAGTTGATAGCATGGCGAT, 2. As for TCTTGTAGATCAGCAGGTTAGGAAAGCTGGCCAA, the figure is 0.153; as for GTACCAAGGTGAATTGGTCGTTGATGAGTAGGCG, -0.409.

The values are drawn from the supplement of paper PMC6555819.
